Laboratory results reported in PubChem BioAssay (Tox21).
Where “and” joins values, the source holds several entries; their conditions need not be identical. Identical values can stand only once. Results filed as inconclusive are left out. Calls of active or inactive are those of the source. Unless noted, calls follow the shape of the full dose curve.

Key:
[1] = qHTS assay to identify small molecule antagonists of the sonic hedgehog signaling (Shh) pathway (AID 1259369); also: nearly all actives have a fitted effect of over 45% in size; also: potency is read from the fitted curve at half-maximal effect
Method in brief: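 Luminescence readout: firefly Luc under Gli1 response element in 3T3Gli1-Luc cells (NIH/3T3 clone). Antagonist mode, stimulation by conditioned medium; compound exposure 24hr at 37 C, 5% CO2.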

[2] = qHTS assay to identify small molecule agonists of the androgen receptor (AR) signaling pathway in the presence of an antagonist - cell viability counter screen (AID 1259379; active = well fitted curve in the direction sought with a large enough effect in the repeat runs; an effect the other way counts as inactive or inconclusive; also: nearly all actives have a fitted effect of over 25% in size; also: potency is read from the fitted curve at half-maximal effect;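 as to activity change, negative = cytotoxicity: MDA-kb2 human breast cancer cells carrying an MMTV luciferase reporter; series mostly up to about 92 µM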)
Method in brief: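 Viability counter screen: CellTiter-Fluor fluorescence, measured in the same wells as the luciferase read-out. MDA-kb2 cells, 3,000/well, with nilutamide at 3.0uM final and compounds at 15 concentrations, 16 hr at 37C, 0% CO2.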

[3] = qHTS assay to identify small molecule agonists of the estrogen receptor beta (ER-beta) signaling pathway - cell viability counter screen (AID 1259380; active = well fitted curve in the direction sought with a large enough effect in the repeat runs; an effect the other way counts as inactive or inconclusive; also: nearly all actives have a fitted effect of over 30% in size; also: potency is read from the fitted curve at half-maximal effect)
Method in brief: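 Luminescence read-out (CellTiter-Glo, 30 min, room temp) taken in the same wells as the beta-lactamase reporter assay; ER-beta-UAS-bla HEK293T cells exposed to DMSO-dissolved compounds for 16 hr at 37C in 2% charcoal-stripped FBS medium.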

[4] = qHTS assay to identify small molecule antagonists of the estrogen receptor beta (ER-beta) signaling pathway - cell viability counter screen (AID 1259382; active = well fitted curve in the direction sought with a large enough effect in the repeat runs; an effect the other way counts as inactive or inconclusive; also: nearly all actives have a fitted effect of over 55% in size; also: potency is read from the fitted curve at half-maximal effect;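 as to activity change, negative = cytotoxicity: HEK293T cells carrying ER-beta-UAS-bla reporter stimulated with estradiol; series mostly up to about 92 µM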)
Method in brief: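 Luminescent ATP read-out (CellTiter-Glo, 30 min, RT) taken in the same wells as the bla reporter assay. HEK293T ER-beta-UAS-bla cells in 2% charcoal-stripped FBS were exposed to compounds with 1nM E2 for 16 hr at 37C.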

[5] = biological target: Estrogen receptor (Homo sapiens) (UniProt P03372); experiment: qHTS assay to identify small molecule agonists of the estrogen receptor alpha (ER-alpha) signaling pathway in the presence of an antagonist (AID 1259383); also: nearly all actives have a fitted effect of over 15% in size; also: potency is read from the fitted curve at half-maximal effect; as to activation: top concentration of the series differs between compounds
Sequence of Estrogen receptor (Homo sapiens) (P03372 whole entry, looked up): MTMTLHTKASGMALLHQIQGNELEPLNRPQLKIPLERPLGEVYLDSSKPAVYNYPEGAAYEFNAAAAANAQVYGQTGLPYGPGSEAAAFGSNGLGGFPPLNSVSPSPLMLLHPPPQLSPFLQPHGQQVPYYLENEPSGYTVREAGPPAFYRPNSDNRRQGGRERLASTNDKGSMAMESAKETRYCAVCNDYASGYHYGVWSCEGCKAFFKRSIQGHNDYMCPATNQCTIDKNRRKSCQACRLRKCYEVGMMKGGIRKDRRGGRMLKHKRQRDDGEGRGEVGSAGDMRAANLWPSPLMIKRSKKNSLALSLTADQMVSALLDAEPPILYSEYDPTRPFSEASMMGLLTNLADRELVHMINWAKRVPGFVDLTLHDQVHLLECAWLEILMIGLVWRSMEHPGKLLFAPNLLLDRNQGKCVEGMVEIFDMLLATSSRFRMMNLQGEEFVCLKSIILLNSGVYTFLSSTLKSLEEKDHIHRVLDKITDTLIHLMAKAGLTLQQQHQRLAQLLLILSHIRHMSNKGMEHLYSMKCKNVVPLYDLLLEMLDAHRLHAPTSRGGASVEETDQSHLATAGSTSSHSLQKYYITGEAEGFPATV
Method in brief: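 Luciferase luminescence (ONE-Glo, 30min at room temperature) measured in VM7Luc4E2 cells after 22hr compound exposure at 15 concentrations, with 10.0nM ICI-182,780 final present; cells express endogenous ER-alpha and carry four EREs upstream of luciferase.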

[6] = qHTS assay to identify small molecule agonists or antagonists of the thyroid stimulating hormone receptor (TSHR) signaling pathway - wild type cell line counter screen (AID 1259384)
Method in brief: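 Counter screen in untransfected Hek293: compounds (15-point titration, triplicate) plus phosphodiesterase inhibitor Ro20-1724 added after 18 h plating; 30 min RT. Intracellular cAMP via competitive d2/cryptate immunoassay, 1 h incubation.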

[7] = biological target: Thyrotropin receptor (Homo sapiens) (UniProt P16473); experiment: qHTS assay to identify small molecule antagonists of the thyroid stimulating hormone receptor (TSHR) signaling pathway (AID 1259385); also: nearly all actives have a fitted effect of over 20% in size; also: potency is read from the fitted curve at half-maximal effect
Sequence of Thyrotropin receptor (Homo sapiens) (P16473 whole entry, looked up): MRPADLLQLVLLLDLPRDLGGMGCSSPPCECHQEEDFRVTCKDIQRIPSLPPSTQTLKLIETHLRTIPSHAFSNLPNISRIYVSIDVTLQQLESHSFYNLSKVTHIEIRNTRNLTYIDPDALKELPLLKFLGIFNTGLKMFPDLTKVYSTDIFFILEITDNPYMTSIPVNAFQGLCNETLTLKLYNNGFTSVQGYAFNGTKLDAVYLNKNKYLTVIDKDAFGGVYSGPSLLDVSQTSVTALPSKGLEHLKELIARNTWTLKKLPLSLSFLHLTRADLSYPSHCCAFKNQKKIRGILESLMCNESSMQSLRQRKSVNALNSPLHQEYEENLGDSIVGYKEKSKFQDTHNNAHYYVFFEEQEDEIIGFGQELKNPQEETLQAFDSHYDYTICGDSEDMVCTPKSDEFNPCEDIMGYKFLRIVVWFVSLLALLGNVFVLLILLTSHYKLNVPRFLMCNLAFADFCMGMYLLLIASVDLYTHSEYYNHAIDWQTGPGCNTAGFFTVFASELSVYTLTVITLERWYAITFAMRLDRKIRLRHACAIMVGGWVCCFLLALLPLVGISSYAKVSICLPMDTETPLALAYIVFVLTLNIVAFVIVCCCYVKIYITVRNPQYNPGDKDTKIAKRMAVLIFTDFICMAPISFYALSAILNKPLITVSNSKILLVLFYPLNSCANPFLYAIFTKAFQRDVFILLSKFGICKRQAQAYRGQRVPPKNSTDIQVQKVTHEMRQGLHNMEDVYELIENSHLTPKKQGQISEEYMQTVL
Method in brief: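 Antagonist mode: compound-treated TSHR-expressing HEK293 cells were stimulated with 1.5 ng/mL TSH (final) in presence of Ro20-1724 for 30 min at RT. HTRF cAMP detection after 1 h; each compound tested at 15 concentrations, triplicate.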

[8] = biological target: Androgen receptor (Homo sapiens) (UniProt P10275); experiment: qHTS assay to identify small molecule agonists of the androgen receptor (AR) signaling pathway in the presence of an antagonist (AID 1259381); also: nearly all actives have a fitted effect of over 15% in size
Sequence of Androgen receptor (Homo sapiens) (P10275 whole entry, looked up): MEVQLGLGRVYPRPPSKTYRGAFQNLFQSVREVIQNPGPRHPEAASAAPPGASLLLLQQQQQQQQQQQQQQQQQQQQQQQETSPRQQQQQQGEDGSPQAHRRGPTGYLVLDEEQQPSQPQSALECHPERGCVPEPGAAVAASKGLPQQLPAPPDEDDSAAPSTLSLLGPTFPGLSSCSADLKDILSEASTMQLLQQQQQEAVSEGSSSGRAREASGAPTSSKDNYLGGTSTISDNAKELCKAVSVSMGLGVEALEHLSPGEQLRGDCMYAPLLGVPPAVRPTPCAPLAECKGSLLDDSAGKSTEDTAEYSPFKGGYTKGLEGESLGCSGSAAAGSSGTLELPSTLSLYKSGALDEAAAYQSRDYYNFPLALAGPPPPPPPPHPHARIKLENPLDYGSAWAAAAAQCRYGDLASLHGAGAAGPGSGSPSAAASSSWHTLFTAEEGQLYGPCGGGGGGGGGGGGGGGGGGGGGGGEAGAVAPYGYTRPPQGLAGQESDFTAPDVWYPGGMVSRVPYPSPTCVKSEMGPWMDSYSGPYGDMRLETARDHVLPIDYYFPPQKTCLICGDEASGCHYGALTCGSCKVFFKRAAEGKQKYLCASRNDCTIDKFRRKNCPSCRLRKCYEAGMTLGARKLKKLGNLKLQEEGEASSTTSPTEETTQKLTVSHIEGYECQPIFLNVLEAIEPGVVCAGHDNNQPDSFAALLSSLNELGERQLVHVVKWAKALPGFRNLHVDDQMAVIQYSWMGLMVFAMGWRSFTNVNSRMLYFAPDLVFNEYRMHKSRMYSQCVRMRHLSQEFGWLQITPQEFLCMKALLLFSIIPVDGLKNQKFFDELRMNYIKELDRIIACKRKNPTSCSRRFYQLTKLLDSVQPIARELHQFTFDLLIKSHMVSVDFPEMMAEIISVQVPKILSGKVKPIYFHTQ
Method in brief: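 Luciferase read-out (ONE-Glo, 30min room temperature) in MDA-kb2 MMTV-reporter cells; agonist mode run in presence of AR antagonist nilutamide, 3.0uM final. Compounds tested as 15-point series, 16hr exposure at 37C, 0% CO2.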

[9] = biological target: Estrogen receptor beta (Homo sapiens) (UniProt Q92731); experiment: qHTS assay to identify small molecule agonists of the estrogen receptor beta (ER-beta) signaling pathway (AID 1259377; active = well fitted activation curve with a large enough effect in the signal ratio in the repeat runs, not every such curve was filed as active; the % refers to the signal ratio)
Sequence of Estrogen receptor beta (Homo sapiens) (Q92731 whole entry, looked up): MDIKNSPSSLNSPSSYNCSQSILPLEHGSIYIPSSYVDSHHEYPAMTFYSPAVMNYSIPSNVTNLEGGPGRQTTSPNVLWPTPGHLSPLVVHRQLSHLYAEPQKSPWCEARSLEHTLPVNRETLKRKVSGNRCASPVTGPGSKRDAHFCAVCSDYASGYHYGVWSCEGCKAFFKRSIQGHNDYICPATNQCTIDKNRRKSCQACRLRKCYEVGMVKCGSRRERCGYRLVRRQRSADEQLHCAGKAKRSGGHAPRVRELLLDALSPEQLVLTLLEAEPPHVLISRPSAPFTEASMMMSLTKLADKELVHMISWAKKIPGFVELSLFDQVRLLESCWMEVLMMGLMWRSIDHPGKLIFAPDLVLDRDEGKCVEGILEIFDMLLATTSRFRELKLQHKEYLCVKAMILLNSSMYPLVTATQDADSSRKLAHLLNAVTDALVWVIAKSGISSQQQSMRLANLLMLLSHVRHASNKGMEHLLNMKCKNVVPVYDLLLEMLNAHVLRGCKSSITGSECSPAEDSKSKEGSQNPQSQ
Method in brief: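 A UAS-controlled beta-lactamase reporter in ER-beta-UAS-bla HEK293T cells reports receptor activation. Compounds act for 16 hr at 37C in 2% charcoal-stripped serum, and a FRET substrate is read by fluorescence after 2 hours.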

[10] = biological target: Estrogen receptor beta (Homo sapiens) (UniProt Q92731); experiment: qHTS assay to identify small molecule antagonists of the estrogen receptor beta (ER-beta) signaling pathway (AID 1259378; active = well fitted inhibition curve with a large enough effect in the signal ratio in the repeat runs, not every such curve was filed as active; the % refers to the signal ratio)
Method in brief: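 Antagonist mode: compounds added to beta-lactamase reporter HEK293T ER-beta-UAS cells stimulated with E2 (1nM final), 16 hr at 37C. LiveBLAzer B/G FRET substrate, 2 hours room temperature, fluorescence read-out.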
% is scaled to controls: 0 for no effect and ±100 for the full control effect.

O=C(O)c1cccc(C(F)(F)F)c1
inactive: Potency [1] | Potency [2] | Potency [3] | Potency [4] | Potency [5] | outcome [6] | Potency [7]

CCCCCCCCCCC[C@@H](C[C@@H]1OC(=O)[C@H]1CCCCCC)OC(=O)[C@H](CC(C)C)NC=O
inactive: Potency [1] | Potency [2] | Potency [3] | outcome [6] | Potency [7]

Cc1cc(=O)oc2cc(O)cc(O)c12
active: Potency [1] 21.8 µM
inactive: Potency [2] | outcome [8] | Potency [4] | Potency [5] | outcome [6]

CCCCCCOC(=O)C(C)CC (stereo not given)
inactive: Potency [1] | Potency [2] | outcome [8] | Potency [4] | Potency [5] | outcome [6]

NC(=S)NC(N)=S
inactive: Potency [1] | Potency [2] | outcome [8] | Potency [4] | Potency [5] | outcome [6] | Potency [7]

O=C(O)c1cc(O)c2ccccc2c1O
active: Potency [1] 1.72 µM | Potency [2] 54.5 µM | Potency [3] 30.6 µM
inactive: Potency [5] | outcome [6]

CCCCCCCC
inactive: Potency [1] | Potency [2] | Potency [3] | Potency [4] | outcome [6] | Potency [7]

CCCCCCCCCCCCCC[N+](C)(C)Cc1ccccc1
active: Potency [1] 349 nM and 422 nM | Potency [2] 43.9 µM and 29.8 µM and 14.1 mM | Potency [3] 27.7 µM and 10.6 µM and 11.2 mM | Potency [4] 19.6 µM and 9.44 µM and 10 mM
inactive: Potency [5] | outcome [6] | Potency [7]

C#Cc1ccc(-c2ccccc2F)cc1
inactive: Potency [1] | Potency [2] | Potency [3] | Potency [4] | outcome [6] | Potency [7]

ClCCl
inactive: Potency [1] | Potency [2] | outcome [8] | Potency [5]

Cc1c2ccccc2c(C)c2c1ccc1ccccc12
active: Potency [1] 10.9 µM | Potency [2] 53.9 µM and 61.1 µM | Potency [4] 24.3 µM
inactive: outcome [8] | outcome [6] | Potency [7]

CCC(COC(=O)CCS)(COC(=O)CCS)COC(=O)CCS
inactive: Potency [1] | Potency [2] | Potency [4] | Potency [5] | outcome [6]

COC1=C(OC)C(=O)C(CCCCCCCCCCO)=C(C)C1=O
inactive: Potency [1] | outcome [8] | Potency [5]

COc1ccc2cc1Oc1ccc(cc1)C[C@H]1c3c(cc4c(c3Oc3cc5c(cc3OC)CCN(C)[C@@H]5C2)OCO4)CCN1C
active: Potency [1] 3.76 µM | Potency [2] 26.6 µM | Potency [7] 23.7 µM
inactive: outcome [8] | Potency [4] | Potency [5] | outcome [6]

Cc1nc2n(c(=O)c1CCN1CCC(c3noc4cc(F)ccc34)CC1)CCCC2
inactive: Potency [1] | Potency [2] | Potency [5] | outcome [6]

O=S(=O)(O)c1ccccc1/C=C/c1ccc(-c2ccc(/C=C/c3ccccc3S(=O)(=O)O)cc2)cc1
inactive: Potency [1] | Potency [3] | Potency [4] | Potency [5] | outcome [6]

O=C(O)c1cc(N=Nc2ccc([N+](=O)[O-])cc2)ccc1O
active: Potency [2] 60 µM
inactive: Potency [1] | Potency [5] | outcome [6] | Potency [7]

CCCNCCC
inactive: Potency [1] | Potency [2] | outcome [6] | Potency [7]

O=c1oc2cc(O)ccc2c2oc3cc(O)ccc3c12
active: Potency [1] 13.1 µM
inactive: Potency [2] | Potency [4]

CCC(C)n1ncn(-c2ccc(N3CCN(c4ccc(OC[C@H]5CO[C@](Cn6cncn6)(c6ccc(Cl)cc6Cl)O5)cc4)CC3)cc2)c1=O (stereo not given in full)
active: Potency [1] 1.68 µM
inactive: Potency [2] | Potency [5] | outcome [6]

C#C[C@]1(OC(C)=O)CC[C@H]2[C@@H]3CCC4=C/C(=N/O)CC[C@@H]4[C@H]3CC[C@@]21CC
inactive: Potency [1] | Potency [2] | outcome [6]
active: Potency [5] 2.11 µM

CC(=O)c1ccc(C(C)=O)cc1
inactive: Potency [9] | Potency [10] | Potency [2] | Potency [3] | outcome [8] | outcome [6] | Potency [7]

CCCCCC(C)OC(=O)COc1ccc(Cl)c2cccnc12 (stereo not given)
inactive: Potency [2] | Potency [4] | Potency [5] | outcome [6] | Potency [7]
active: Potency [1] 54.5 µM

Cc1c(C)c2c(c(C)c1OC(=O)c1cccnc1)CC[C@@](C)(CCC[C@H](C)CCC[C@H](C)CCCC(C)C)O2
inactive: Potency [1] | Potency [2] | Potency [4] | outcome [6] | Potency [7]

OCCN1CCN(CCCN2c3ccccc3Sc3ccc(C(F)(F)F)cc32)CC1
active: Potency [3] 26.6 µM | Potency [4] 21.1 µM
inactive: Potency [1] | Potency [5] | outcome [6] | Potency [7]

C[C@H]1NCc2cc(-c3ccc4c(=O)c(C(=O)O)cn(C5CC5)c4c3OC(F)F)ccc21
inactive: activity change, negative = inhibition [1] 4.27% [at 19 µM] | activity change, negative = cytotoxicity [2] -2.32% [at 19 µM] | activity change, negative = cytotoxicity [4] 2.92% [at 19 µM] | cAMP activity change [6] -2.09% [at 18.9 µM]

C[C@@H](O)[C@H](N)C(=O)O
inactive: activity change, negative = inhibition [1] 10.6% [at 19 µM] | activity change, negative = cytotoxicity [2] -0.428% [at 19 µM] | activity change, negative = cytotoxicity [4] 0.119% [at 19 µM]
